{
  "source": "paper PMC7862700",
  "about": "“An all-to-all approach to the identification of sequence-specific readers for epigenetic DNA modifications on cytosine”",
  "experiment_in_all_cases": "DAPPL (digital affinity profiling via proximity ligation, sequencing); 10 mM Tris-HCl pH 7.5, 50 mM NaCl, 1 mM DTT, 4% glycerol, room temperature, 30 min; GST-TFs on glutathione beads, 16-mer random dsDNA library, 0.1% formaldehyde crosslink after washing; high values mean tight binding",
  "conditions_in_all_cases": "protein: recombinant; tags: N-terminal GST; dsDNA, one strand shown",
  "key": {"ERG": {"biological_target": "T1, ERG (Homo sapiens, UniProt P11308 1-479)", "T1 sequence": "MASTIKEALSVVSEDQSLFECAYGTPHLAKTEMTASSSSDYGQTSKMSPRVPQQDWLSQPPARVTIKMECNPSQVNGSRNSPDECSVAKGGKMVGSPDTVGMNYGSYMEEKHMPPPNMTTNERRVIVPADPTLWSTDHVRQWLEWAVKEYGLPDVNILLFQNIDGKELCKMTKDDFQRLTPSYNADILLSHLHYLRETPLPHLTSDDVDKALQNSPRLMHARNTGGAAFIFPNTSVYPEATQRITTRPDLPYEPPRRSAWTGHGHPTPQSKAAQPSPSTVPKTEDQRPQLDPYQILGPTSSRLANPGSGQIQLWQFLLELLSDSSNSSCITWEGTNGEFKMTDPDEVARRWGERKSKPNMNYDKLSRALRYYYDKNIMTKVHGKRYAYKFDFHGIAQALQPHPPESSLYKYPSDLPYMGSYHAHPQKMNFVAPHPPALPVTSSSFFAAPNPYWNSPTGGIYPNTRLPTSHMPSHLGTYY", "in_short": "(§1)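 Beads coated with glutathione captured GST-fused human transcription factors that had been expressed in yeast, and the factors were then given DNA barcodes and pooled with a tag-only sample. The pools were incubated with 200 nmole of a random double-stranded 16-mer DNA library in Tris/NaCl/DTT/glycerol buffer for 30 min at room temperature, washed, crosslinked with 0.1% formaldehyde and proximity-ligated with BsaI/T4 ligase at 37 °C for 1 h. PCR amplification and Illumina NextSeq500 sequencing came last. Binding signal is each hexamer's read frequency for a factor divided by its frequency for the tag-only sample.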"}, "EHF": {"biological_target": "T2, EHF (Homo sapiens, UniProt Q9NZC4 1-300)", "T2 sequence": "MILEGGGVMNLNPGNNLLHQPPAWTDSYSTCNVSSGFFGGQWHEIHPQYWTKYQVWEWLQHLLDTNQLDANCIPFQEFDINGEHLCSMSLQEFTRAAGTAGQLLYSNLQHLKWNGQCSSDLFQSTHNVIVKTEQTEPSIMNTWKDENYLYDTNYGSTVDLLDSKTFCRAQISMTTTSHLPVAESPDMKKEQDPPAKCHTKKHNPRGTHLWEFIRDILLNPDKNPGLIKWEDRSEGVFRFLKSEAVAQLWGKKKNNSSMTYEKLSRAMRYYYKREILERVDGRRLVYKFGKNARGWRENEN", "in_short": "as §1"}, "ELK3": {"biological_target": "T3, ELK3 (Homo sapiens, UniProt P41970 1-407)", "T3 sequence": "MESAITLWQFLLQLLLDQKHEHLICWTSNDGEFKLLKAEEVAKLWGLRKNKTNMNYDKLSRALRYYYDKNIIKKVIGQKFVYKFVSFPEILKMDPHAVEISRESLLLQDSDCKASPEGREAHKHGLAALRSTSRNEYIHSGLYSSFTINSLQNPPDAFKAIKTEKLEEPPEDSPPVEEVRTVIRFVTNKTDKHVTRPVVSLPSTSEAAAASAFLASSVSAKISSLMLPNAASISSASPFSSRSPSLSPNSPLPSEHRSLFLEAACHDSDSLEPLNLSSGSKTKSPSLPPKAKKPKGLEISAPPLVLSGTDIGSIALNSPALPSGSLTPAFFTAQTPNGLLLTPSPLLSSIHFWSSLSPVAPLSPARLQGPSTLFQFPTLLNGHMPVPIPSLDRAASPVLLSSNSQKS", "in_short": "as §1"}, "SPIC": {"biological_target": "T4, SPIC (Homo sapiens, UniProt Q8N5J4 1-248)", "T4 sequence": "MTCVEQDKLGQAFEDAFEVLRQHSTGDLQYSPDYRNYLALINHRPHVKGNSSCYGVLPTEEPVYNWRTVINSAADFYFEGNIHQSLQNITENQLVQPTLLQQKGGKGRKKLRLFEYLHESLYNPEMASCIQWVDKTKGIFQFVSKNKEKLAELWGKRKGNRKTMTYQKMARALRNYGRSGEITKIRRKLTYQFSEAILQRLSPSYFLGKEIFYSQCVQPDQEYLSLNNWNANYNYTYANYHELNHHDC", "in_short": "as §1"}, "ELF4": {"biological_target": "ELF4 (Homo sapiens, UniProt Q99607 1-663)", "sequence (Q99607 whole entry)": "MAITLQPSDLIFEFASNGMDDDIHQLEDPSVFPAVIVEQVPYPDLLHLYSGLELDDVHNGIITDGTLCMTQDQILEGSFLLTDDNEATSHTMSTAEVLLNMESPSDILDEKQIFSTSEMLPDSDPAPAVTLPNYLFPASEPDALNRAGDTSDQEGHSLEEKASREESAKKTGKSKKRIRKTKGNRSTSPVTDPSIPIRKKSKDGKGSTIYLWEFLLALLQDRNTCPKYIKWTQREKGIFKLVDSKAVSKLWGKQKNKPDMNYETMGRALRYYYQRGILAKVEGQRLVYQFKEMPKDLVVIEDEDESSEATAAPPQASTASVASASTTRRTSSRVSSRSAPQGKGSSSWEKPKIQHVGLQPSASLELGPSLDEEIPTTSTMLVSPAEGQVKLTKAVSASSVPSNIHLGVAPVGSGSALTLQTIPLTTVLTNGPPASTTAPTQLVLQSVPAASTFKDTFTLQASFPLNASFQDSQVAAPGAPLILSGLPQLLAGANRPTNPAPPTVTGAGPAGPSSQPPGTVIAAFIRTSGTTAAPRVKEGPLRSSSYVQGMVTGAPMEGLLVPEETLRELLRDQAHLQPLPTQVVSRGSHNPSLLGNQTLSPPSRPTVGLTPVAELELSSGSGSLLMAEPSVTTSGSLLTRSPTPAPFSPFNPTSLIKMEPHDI", "in_short": "as §1"}, "ELK4": {"biological_target": "T5, ELK4 (Homo sapiens, UniProt P28324-2 1-405)", "T5 sequence": "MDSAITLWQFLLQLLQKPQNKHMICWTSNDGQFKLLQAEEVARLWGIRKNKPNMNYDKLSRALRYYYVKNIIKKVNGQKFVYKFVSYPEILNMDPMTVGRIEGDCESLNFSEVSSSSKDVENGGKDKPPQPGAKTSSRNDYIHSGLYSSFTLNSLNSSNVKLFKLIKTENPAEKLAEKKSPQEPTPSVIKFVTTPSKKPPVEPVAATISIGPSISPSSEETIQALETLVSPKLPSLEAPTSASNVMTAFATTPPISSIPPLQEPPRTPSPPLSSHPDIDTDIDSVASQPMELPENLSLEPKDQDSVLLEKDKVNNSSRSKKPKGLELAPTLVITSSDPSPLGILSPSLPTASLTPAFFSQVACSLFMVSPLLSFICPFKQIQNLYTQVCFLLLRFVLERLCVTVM", "in_short": "as §1"}, "ELF3": {"biological_target": "T6, ELF3 (Homo sapiens, UniProt P78545 1-371)", "T6 sequence": "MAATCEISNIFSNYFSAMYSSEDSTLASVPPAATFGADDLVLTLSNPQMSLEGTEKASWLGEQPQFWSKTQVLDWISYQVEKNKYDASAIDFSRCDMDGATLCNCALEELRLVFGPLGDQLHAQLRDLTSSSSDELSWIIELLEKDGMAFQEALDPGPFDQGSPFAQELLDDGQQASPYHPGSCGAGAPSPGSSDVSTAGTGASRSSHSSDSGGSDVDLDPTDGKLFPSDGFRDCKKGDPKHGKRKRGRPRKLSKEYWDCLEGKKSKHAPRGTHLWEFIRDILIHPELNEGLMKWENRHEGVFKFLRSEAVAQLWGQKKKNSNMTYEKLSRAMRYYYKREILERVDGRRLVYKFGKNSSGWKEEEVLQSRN", "in_short": "as §1"}, "ETV1": {"biological_target": "ETV1 (Homo sapiens, UniProt P50549 1-477)", "sequence (P50549 whole entry)": "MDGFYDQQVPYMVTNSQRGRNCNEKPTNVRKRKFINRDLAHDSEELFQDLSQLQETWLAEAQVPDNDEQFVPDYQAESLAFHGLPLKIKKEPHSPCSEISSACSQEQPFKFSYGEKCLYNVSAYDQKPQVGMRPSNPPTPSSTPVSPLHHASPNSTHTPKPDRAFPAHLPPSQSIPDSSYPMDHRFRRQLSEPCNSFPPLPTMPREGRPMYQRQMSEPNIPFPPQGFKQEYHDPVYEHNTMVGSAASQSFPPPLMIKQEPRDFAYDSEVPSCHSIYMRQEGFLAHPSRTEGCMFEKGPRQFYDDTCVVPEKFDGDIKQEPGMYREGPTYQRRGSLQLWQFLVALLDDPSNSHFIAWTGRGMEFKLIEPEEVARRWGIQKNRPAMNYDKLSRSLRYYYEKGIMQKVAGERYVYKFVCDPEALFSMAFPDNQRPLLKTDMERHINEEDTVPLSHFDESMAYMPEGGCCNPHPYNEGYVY", "in_short": "as §1"}, "ERF": {"biological_target": "T7, ERF (Homo sapiens, UniProt P50548 1-548)", "T7 sequence": "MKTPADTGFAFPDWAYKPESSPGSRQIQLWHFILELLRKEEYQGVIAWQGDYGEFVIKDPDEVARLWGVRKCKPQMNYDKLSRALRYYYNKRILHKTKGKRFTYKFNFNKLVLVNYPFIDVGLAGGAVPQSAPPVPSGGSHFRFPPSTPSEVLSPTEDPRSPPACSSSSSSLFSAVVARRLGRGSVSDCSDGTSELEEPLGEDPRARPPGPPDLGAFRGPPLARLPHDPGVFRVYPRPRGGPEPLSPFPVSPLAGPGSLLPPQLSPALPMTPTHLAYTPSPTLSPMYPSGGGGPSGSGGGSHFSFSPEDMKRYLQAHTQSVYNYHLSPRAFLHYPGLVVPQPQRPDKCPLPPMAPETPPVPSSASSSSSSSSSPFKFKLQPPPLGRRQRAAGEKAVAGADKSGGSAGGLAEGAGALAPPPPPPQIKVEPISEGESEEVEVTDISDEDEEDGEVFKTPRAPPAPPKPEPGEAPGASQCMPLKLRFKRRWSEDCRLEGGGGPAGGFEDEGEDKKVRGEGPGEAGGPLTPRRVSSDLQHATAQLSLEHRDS", "in_short": "as §1"}, "SPDEF": {"biological_target": "T8, SPDEF (Homo sapiens, UniProt O95238 1-335)", "T8 sequence": "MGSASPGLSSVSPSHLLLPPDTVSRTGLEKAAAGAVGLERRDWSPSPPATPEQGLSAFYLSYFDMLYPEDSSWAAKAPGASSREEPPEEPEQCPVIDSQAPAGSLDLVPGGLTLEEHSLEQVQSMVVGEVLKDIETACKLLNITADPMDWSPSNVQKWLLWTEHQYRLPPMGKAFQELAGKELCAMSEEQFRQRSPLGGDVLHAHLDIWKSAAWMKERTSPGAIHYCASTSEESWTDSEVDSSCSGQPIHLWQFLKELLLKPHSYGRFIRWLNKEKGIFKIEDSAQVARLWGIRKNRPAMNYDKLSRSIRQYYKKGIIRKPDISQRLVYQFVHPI", "in_short": "as §1"}, "ETV7": {"biological_target": "T9, ETV7 (Homo sapiens, UniProt Q9Y603 1-341)", "T9 sequence": "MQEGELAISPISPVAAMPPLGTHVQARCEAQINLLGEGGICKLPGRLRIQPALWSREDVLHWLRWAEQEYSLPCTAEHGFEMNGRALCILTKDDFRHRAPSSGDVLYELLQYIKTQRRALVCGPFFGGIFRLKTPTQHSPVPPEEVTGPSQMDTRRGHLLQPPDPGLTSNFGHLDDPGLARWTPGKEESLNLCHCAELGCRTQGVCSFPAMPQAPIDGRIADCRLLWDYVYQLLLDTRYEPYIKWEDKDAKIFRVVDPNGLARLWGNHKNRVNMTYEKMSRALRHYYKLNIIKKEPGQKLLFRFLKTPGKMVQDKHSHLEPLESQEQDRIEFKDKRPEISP", "in_short": "as §1"}, "ETV6": {"biological_target": "ETV6 (Homo sapiens, UniProt P41212 1-452)", "sequence (P41212 whole entry)": "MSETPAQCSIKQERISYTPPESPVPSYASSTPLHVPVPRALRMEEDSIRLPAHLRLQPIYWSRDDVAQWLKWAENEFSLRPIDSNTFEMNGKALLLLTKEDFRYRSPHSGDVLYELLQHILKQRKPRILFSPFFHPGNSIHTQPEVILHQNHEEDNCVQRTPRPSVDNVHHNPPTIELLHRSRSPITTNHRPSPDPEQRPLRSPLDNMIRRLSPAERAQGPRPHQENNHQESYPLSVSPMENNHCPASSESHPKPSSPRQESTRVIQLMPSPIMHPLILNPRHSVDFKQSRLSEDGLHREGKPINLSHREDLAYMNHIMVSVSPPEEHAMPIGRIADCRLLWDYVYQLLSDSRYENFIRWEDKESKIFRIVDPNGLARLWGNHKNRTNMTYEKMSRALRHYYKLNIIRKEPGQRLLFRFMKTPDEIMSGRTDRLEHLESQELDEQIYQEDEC", "in_short": "as §1"}},
  "data": [
    {"sequence": "GTCACG", "values": [
      {"measurement": "binding signal", "setting": "ERG", "result": "1.06 fold enrichment (6-mer frequency, TF over GST control)"},
      {"measurement": "binding signal", "setting": "EHF", "result": "1.07 fold enrichment (6-mer frequency, TF over GST control)"},
      {"measurement": "binding signal", "setting": "ELK3", "result": "1.02 fold enrichment (6-mer frequency, TF over GST control)"},
      {"measurement": "binding signal", "setting": "SPIC", "result": "1.04 fold enrichment (6-mer frequency, TF over GST control)"},
      {"measurement": "binding signal", "setting": "ELF4", "result": "1.07 fold enrichment (6-mer frequency, TF over GST control)"},
      {"measurement": "binding signal", "setting": "ELK4", "result": "1.08 fold enrichment (6-mer frequency, TF over GST control)"},
      {"measurement": "binding signal", "setting": "ELF3", "result": "1.02 fold enrichment (6-mer frequency, TF over GST control)"},
      {"measurement": "binding signal", "setting": "ETV1", "result": "1.1 fold enrichment (6-mer frequency, TF over GST control)"},
      {"measurement": "binding signal", "setting": "ERF", "result": "1.08 fold enrichment (6-mer frequency, TF over GST control)"},
      {"measurement": "binding signal", "setting": "SPDEF", "result": "1.02 fold enrichment (6-mer frequency, TF over GST control)"},
      {"measurement": "binding signal", "setting": "ETV7", "result": "1.04 fold enrichment (6-mer frequency, TF over GST control)"},
      {"measurement": "binding signal", "setting": "ETV6", "result": "1.04 fold enrichment (6-mer frequency, TF over GST control)"}
    ]}
  ]
}
